Laboratory results from PubChem BioAssay (NCATS).
Records with an inconclusive call do not appear. The source made the active and inactive calls. Calls come from the whole dose curve; as a rule, active = well fitted cell-killing curve with a large enough effect; inconclusive = small, poorly fitted or top-dose-only effect, or effect the other way; inactive = flat fitted curve, though single readings scatter.

Tests used:
Assay in all cases: Primary qHTS to identify gynecologic anti-cancer compounds using libraries of approved drugs and bioactive compounds (AID 1345084); note: nearly all actives have a fitted effect of over 55% in size
Conditions in all cases: Gynecologic cancer cell panel viability, ATPlite luminescence, 48 h; series mostly up to 57.5 µM
OV90 = system: OV90
Procedure, shortened: (§1)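 Measured: luminescence after ATPlite addition (15 min, RT). Exposure: 48 h, 37 C, 5% CO2.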

PA-1 = system: PA-1
Procedure, shortened: as §1

SKOV3 = system: SKOV3
Procedure, shortened: as §1

Tov-21-G = system: Tov-21-G
Procedure, shortened: as §1

Tov112D = system: Tov112D
Procedure, shortened: as §1
% is set by controls: 0 for no effect and ±100 for the full control effect.

CC(=O)OCC(=O)[C@@]12O[C@@H]1C[C@H]1[C@@H]3CC=C4C[C@@H](O)CC[C@]4(C)[C@H]3CC[C@@]12C
inactive: Potency (OV90) | Potency (PA-1) | Potency (SKOV3) | Potency (Tov-21-G) | Potency (Tov112D)

Fc1ccc(CN2CCC(Nc3ccc(C(F)(F)F)nn3)CC2)cc1F
inactive: Potency (OV90) | Potency (PA-1) | Potency (SKOV3) | Potency (Tov-21-G) | Potency (Tov112D)

O=C(O)c1cccc(-c2ccc(-c3cn(C(=O)N4CCCCC4Cc4ccccc4)nn3)cc2)c1 (stereo not given)
inactive: Potency (OV90) | Potency (PA-1) | Potency (SKOV3) | Potency (Tov-21-G) | Potency (Tov112D)

O=C(NCCN1CCC(n2c(=O)[nH]c3ccccc32)CC1)c1cc2cc(F)ccc2[nH]1
inactive: Potency (OV90) | Potency (PA-1) | Potency (SKOV3) | Potency (Tov-21-G) | Potency (Tov112D)

CN1CCN(C(=O)CN[C@@H]2C[C@H]2c2ccc(OCc3ccccc3)cc2)CC1
inactive: Potency (OV90) | Potency (PA-1) | Potency (SKOV3) | Potency (Tov-21-G) | Potency (Tov112D)

O=c1cc(NCCCN[C@@H]2CCOc3c(Br)cc(Br)cc32)[nH]c2ccsc12
inactive: Potency (OV90) | Potency (PA-1) | Potency (SKOV3) | Potency (Tov-21-G) | Potency (Tov112D)

CC(C)[C@@H](c1ccc(C(F)(F)F)cc1CN(Cc1cc(C(F)(F)F)cc(C(F)(F)F)c1)c1nnn(C)n1)N1CCC(C(=O)O)CC1
inactive: Potency (OV90) | Potency (PA-1) | Potency (SKOV3) | Potency (Tov-21-G) | Potency (Tov112D)

Cc1cn2cc(C(=O)N(C)CCO)cc(NC3CCOc4cccc(C)c43)c2n1 (stereo not given)
inactive: Potency (OV90) | Potency (PA-1) | Potency (SKOV3) | Potency (Tov-21-G) | Potency (Tov112D)

CC[C@@H](Nc1c(Nc2cccc(C(=O)N(C)C)c2O)c(=O)c1=O)c1cc(C(C)C)co1
inactive: Potency (OV90) | Potency (PA-1) | Potency (SKOV3) | Potency (Tov-21-G) | Potency (Tov112D)

COc1cc(C(=O)NC(=S)Nc2cccc(NC(=O)c3ccccc3)c2)cc(OC)c1OC
inactive: Potency (OV90) | Potency (PA-1) | Potency (SKOV3) | Potency (Tov-21-G) | Potency (Tov112D)

CCC/C=C\C=C/CCc1cc(O)c([C@@H]2O[C@H](CO)[C@@H](O)[C@H](O)[C@H]2O)c(O)c1C(=O)OC
inactive: Potency (OV90) | Potency (PA-1) | Potency (SKOV3) | Potency (Tov-21-G) | Potency (Tov112D)

CC1(C)C2CCC(CO[C@@H]3O[C@H](CO[C@@H]4OC[C@](O)(CO)[C@H]4O)[C@@H](O)[C@H](O)[C@H]3O)C1C2 (stereo not given in full)
inactive: Potency (OV90) | Potency (PA-1) | Potency (SKOV3) | Potency (Tov-21-G) | Potency (Tov112D)

COC1CCN(C(=O)c2cc(Cc3n[nH]c(=O)c4ccccc34)ccc2F)CC1
inactive: Potency (OV90) | Potency (PA-1) | Potency (SKOV3) | Potency (Tov-21-G) | Potency (Tov112D)

COc1ccc(C(=O)Nc2c(Cl)cncc2Cl)cc1OC1CCCC1
inactive: Potency (OV90) | Potency (PA-1) | Potency (SKOV3) | Potency (Tov-21-G) | Potency (Tov112D)

CC(C)(C)C1CCN(C(=O)n2ncc(C(O)(c3ccccc3)c3ccccc3)n2)CC1
inactive: Potency (OV90) | Potency (PA-1) | Potency (SKOV3) | Potency (Tov-21-G) | Potency (Tov112D)

O=C(Nc1ccccc1)N1CCC(Cc2cnc3ccccc3c2)CC1
inactive: Potency (OV90) | Potency (PA-1) | Potency (SKOV3) | Potency (Tov-21-G) | Potency (Tov112D)

CCC(C)C(=O)OC1C(C)C2(O)C(C=C(CO)CC3(O)C(=O)C(C)=CC32)C2C(C)(C)C12OC(=O)C(C)C (stereo not given)
inactive: Potency (OV90) | Potency (PA-1) | Potency (SKOV3) | Potency (Tov-21-G) | Potency (Tov112D)

CC1(C)CCC2(C(=O)OC3OC(COC4OC(CO)C(O)C(O)C4O)C(O)C(O)C3O)CCC3(C)C(=CCC4C5(C)CCC(OC6OCC(O)C(O)C6O)C(C)(C)C5CCC43C)C2C1O (stereo not given)
inactive: activity change, negative = cytotoxicity (OV90) -2.98% [at 11.6 µM] | activity change, negative = cytotoxicity (PA-1) -14.1% [at 11.6 µM] | activity change, negative = cytotoxicity (SKOV3) -2.57% [at 11.6 µM] | activity change, negative = cytotoxicity (Tov-21-G) 0.233% [at 11.6 µM] | activity change, negative = cytotoxicity (Tov112D) -9.09% [at 11.6 µM]

CCCCCCOC(=O)/N=C(\N)c1ccc(NCc2nc3cc(C(=O)N(CCC(=O)OCC)c4ccccn4)ccc3n2C)cc1
inactive: Potency (OV90) | Potency (PA-1) | Potency (SKOV3) | Potency (Tov-21-G) | Potency (Tov112D)

O=C(NCC1(c2nc(-c3ccccc3)cs2)CCOCC1)c1cccc(-c2noc(C(F)(F)F)n2)c1
inactive: Potency (OV90) | Potency (PA-1) | Potency (SKOV3) | Potency (Tov-21-G) | Potency (Tov112D)

COC(CCc1ccc(O)cc1)CC(=O)CCc1ccc(O)cc1 (stereo not given)
inactive: Potency (OV90) | Potency (PA-1) | Potency (SKOV3) | Potency (Tov-21-G) | Potency (Tov112D)

Fc1ccc(N2CCN(CCC3OCCc4ccccc43)CC2)cc1 (stereo not given)
inactive: Potency (OV90) | Potency (PA-1) | Potency (SKOV3) | Potency (Tov-21-G) | Potency (Tov112D)

COC(=O)c1ccc2c(c1)nc(NC(=O)c1ccccc1)n2CCCc1ccccc1
inactive: Potency (OV90) | Potency (PA-1) | Potency (SKOV3) | Potency (Tov-21-G) | Potency (Tov112D)

CC(NCCCc1cccc(C(F)(F)F)c1)c1cccc2ccccc12 (stereo not given)
inactive: Potency (OV90) | Potency (PA-1) | Potency (SKOV3) | Potency (Tov-21-G) | Potency (Tov112D)

CC(=O)O[C@@H]1CC2C(C)(C)C(=O)C=C[C@]2(C)C2CC[C@@]3(C)[C@H](c4ccoc4)OC(=O)[C@H]4O[C@]43[C@@]21C (stereo not given in full)
inactive: Potency (OV90) | Potency (PA-1) | Potency (SKOV3) | Potency (Tov-21-G) | Potency (Tov112D)

CN(C)[C@@H]1CCc2[nH]c3ccc(NC(=O)c4ccc(F)cc4)cc3c2C1
inactive: Potency (OV90) | Potency (PA-1) | Potency (SKOV3) | Potency (Tov-21-G) | Potency (Tov112D)

CCOC(=O)c1csc(Nc2ccc(Cl)cc2)n1
inactive: Potency (OV90) | Potency (PA-1) | Potency (SKOV3) | Potency (Tov-21-G) | Potency (Tov112D)

Cc1ccc(C)c(NC(=O)[C@@H]2CCCN2S(=O)(=O)c2cccc3cccnc23)c1
inactive: Potency (OV90) | Potency (PA-1) | Potency (SKOV3) | Potency (Tov-21-G) | Potency (Tov112D)
